# Source: the supplement of paper PMC8728848
# Shown is part of a subset that was picked to be rich in the strongest signals.
# What was measured:
# Experiment in all cases: glycan array binding signal (z-score within array); higher = stronger binding
# Conditions in all cases: glycan notation: IUPAC condensed, linker removed
# [1] = target: Fuc(a1-2)Gal(b1-3)GalNAc(a1-3)[Fuc(a1-2)]Gal(b1-4)Glc
# Outline: (§1)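 Arrays were curated from the Consortium for Functional Glycomics database, 3228 in total, and kept only where the protein sequence was available. Binding is expressed as a within-array Z-score. This score was averaged across arrays of the same protein sequence at different concentrations or buffers and across linkers, and negative values can be read as non-binding.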
# [2] = target: Fuc(a1-2)Gal(b1-3)[Fuc(a1-4)]GlcNAc
# Outline: as §1
# [3] = target: Fuc(a1-2)Gal(b1-4)Glc6S
# Outline: as §1
# [4] = target: Fuc(a1-2)Gal(b1-4)GlcNAc(b1-2)Man(a1-3)[Fuc(a1-2)Gal(b1-4)GlcNAc(b1-2)Man(a1-6)]Man(b1-4)GlcNAc(b1-4)[Fuc(a1-6)]GlcNAc
# Outline: as §1
# [5] = target: Fuc(a1-2)Gal(b1-4)GlcNAc(b1-6)GalNAc
# Outline: as §1
# [6] = target: Fuc(a1-2)Gal(b1-4)[Fuc(a1-3)]GlcNAc
# Outline: as §1
# [7] = target: Fuc(a1-2)Gal6S(b1-3)GlcNAc6S
# Outline: as §1
# [8] = target: Fuc(a1-2)Gal6S(b1-4)Glc
# Outline: as §1
# [9] = target: Fuc(a1-2)[Gal(a1-3)]Gal(b1-3)GalNAc
# Outline: as §1
# [10] = target: Fuc(a1-2)[Gal(a1-3)]Gal(b1-3)GlcNAc(b1-2)Man(a1-3)[Fuc(a1-2)[Gal(a1-3)]Gal(b1-3)GlcNAc(b1-2)Man(a1-6)]Man(b1-4)GlcNAc(b1-4)GlcNAc
# Outline: as §1
# [11] = target: Fuc(a1-2)[Gal(a1-3)]Gal(b1-3)GlcNAc(b1-2)Man(a1-3)[Fuc(a1-2)[Gal(a1-3)]Gal(b1-3)GlcNAc(b1-2)Man(a1-6)]Man(b1-4)GlcNAc(b1-4)[Fuc(a1-6)]GlcNAc
# Outline: as §1
# [12] = target: Fuc(a1-2)[Gal(a1-3)]Gal(b1-4)GlcNAc(b1-2)Man
# Outline: as §1
# [13] = target: Fuc(a1-3)[Gal(b1-4)]GlcNAc(b1-2)Man(a1-3)[Fuc(a1-3)[Gal(b1-4)]GlcNAc(b1-2)Man(a1-6)]Man(b1-4)GlcNAc(b1-4)GlcNAc
# Outline: as §1
# [14] = target: Fuc(a1-3)[Gal(b1-4)]GlcNAc(b1-3)Gal(b1-4)[Fuc(a1-3)]GlcNAc(b1-3)Gal(b1-4)[Fuc(a1-3)]GlcNAc
# Outline: as §1
# [15] = target: Fuc(a1-3)[Gal3S(b1-4)]Glc
# Outline: as §1
# [16] = target: Gal(a1-3)Gal(b1-3)[Fuc(a1-4)]GlcNAc(b1-2)Man(a1-3)[Gal(a1-3)Gal(b1-3)[Fuc(a1-4)]GlcNAc(b1-2)Man(a1-6)]Man(b1-4)GlcNAc(b1-4)GlcNAc
# Outline: as §1
# [17] = target: Gal(a1-3)Gal(b1-4)GlcNAc(b1-2)Man
# Outline: as §1
# [18] = target: Gal(a1-3)Gal(b1-4)GlcNAc(b1-6)GalNAc
# Outline: as §1
# [19] = target: Gal(b1-3)GlcNAc(a1-6)Gal(b1-4)GlcNAc
# Outline: as §1
# [20] = target: Gal(b1-3)GlcNAc(b1-2)[Gal(b1-3)GlcNAc(b1-6)]Man(a1-6)[Gal(b1-3)GlcNAc(b1-2)Man(a1-3)]Man(b1-4)GlcNAc(b1-4)GlcNAc
# Outline: as §1
# [21] = target: Gal(b1-3)GlcNAc(b1-3)Gal(b1-4)GlcNAc(b1-2)[Gal(b1-3)GlcNAc(b1-3)Gal(b1-4)GlcNAc(b1-6)]Man(a1-6)[Gal(b1-3)GlcNAc(b1-3)Gal(b1-4)GlcNAc(b1-2)Man(a1-3)]Man(b1-4)GlcNAc(b1-4)[Fuc(a1-6)]GlcNAc
# Outline: as §1
# [22] = target: Gal(b1-3)GlcNAc(b1-3)Gal(b1-4)GlcNAc(b1-3)Gal(b1-4)GlcNAc(b1-2)[Gal(b1-3)GlcNAc(b1-3)Gal(b1-4)GlcNAc(b1-3)Gal(b1-4)GlcNAc(b1-6)]Man(a1-6)[Gal(b1-3)GlcNAc(b1-3)Gal(b1-4)GlcNAc(b1-3)Gal(b1-4)GlcNAc(b1-2)Man(a1-3)]Man(b1-4)GlcNAc(b1-4)[Fuc(a1-6)]GlcNAc
# Outline: as §1
# [23] = target: Gal(b1-3)[Neu5Ac(a2-6)]GlcNAc(b1-4)Gal(b1-4)Glc
# Outline: as §1
# [24] = target: Gal(b1-4)Gal
# Outline: as §1
# [25] = target: Gal(b1-4)GalNAc(a1-3)[Fuc(a1-2)]Gal(b1-4)GlcNAc
# Outline: as §1
# [26] = target: Gal(b1-4)GlcNAc(b1-2)Man(a1-3)[Man(a1-6)]Man(b1-4)GlcNAc(b1-4)GlcNAc
# Outline: as §1
# [27] = target: Gal(b1-4)GlcNAc(b1-2)[Gal(b1-4)GlcNAc(b1-4)]Man(a1-3)[Gal(b1-4)GlcNAc(b1-2)Man(a1-6)]Man(b1-4)GlcNAc(b1-4)GlcNAc
# Outline: as §1
# [28] = target: Gal(b1-4)GlcNAc(b1-2)[Gal(b1-4)GlcNAc(b1-4)]Man(a1-3)[GlcNAc(b1-4)][Gal(b1-4)GlcNAc(b1-2)[Gal(b1-4)GlcNAc(b1-6)]Man(a1-6)]Man(b1-4)GlcNAc(b1-4)GlcNAc
# Outline: as §1
# [29] = target: Gal(b1-4)GlcNAc(b1-2)[Gal(b1-4)GlcNAc(b1-6)]Man(a1-6)[Gal(b1-4)GlcNAc(b1-2)Man(a1-3)]Man(b1-4)GlcNAc(b1-4)GlcNAc
# Outline: as §1
# [30] = target: Gal(b1-4)GlcNAc(b1-3)Gal(b1-4)GlcNAc(b1-2)[Gal(b1-4)GlcNAc(b1-3)Gal(b1-4)GlcNAc(b1-6)]Man(a1-6)[Gal(b1-4)GlcNAc(b1-3)Gal(b1-4)GlcNAc(b1-2)Man(a1-3)]Man(b1-4)GlcNAc(b1-4)GlcNAc
# Outline: as §1
binder,measurement,setting,value
Mermaid1 (Stilbonema majum) (protein) MGSSHHHHHHSSGLVPRGSHMAASGWLRSPQGTVVKLYRRSLSWSKADEFCKDVDGRLVVDRTADMHLFLIKNVLKEKKSRVWVGLRRTAPHSRTWIWSDGTRQNEDDLDANLWLRDEPNDAAGEEECALFMYSPWEKAWGLNDYLCRGGCRSYQFICEKWIR,glycan array binding signal (z-score),[1],-0.132
same,glycan array binding signal (z-score),[2],-0.578
same,glycan array binding signal (z-score),[3],2.97
same,glycan array binding signal (z-score),[4],3.06
same,glycan array binding signal (z-score),[5],-0.219
same,glycan array binding signal (z-score),[6],0
same,glycan array binding signal (z-score),[7],1.58
same,glycan array binding signal (z-score),[8],-0.65
same,glycan array binding signal (z-score),[9],3.08
same,glycan array binding signal (z-score),[10],-0.403
same,glycan array binding signal (z-score),[11],-0.259
same,glycan array binding signal (z-score),[12],-0.732
same,glycan array binding signal (z-score),[13],-0.717
same,glycan array binding signal (z-score),[14],-0.381
same,glycan array binding signal (z-score),[15],0.419
same,glycan array binding signal (z-score),[16],2.49
same,glycan array binding signal (z-score),[17],-0.331
same,glycan array binding signal (z-score),[18],-0.176
same,glycan array binding signal (z-score),[19],0.067
same,glycan array binding signal (z-score),[20],-0.787
same,glycan array binding signal (z-score),[21],4.98
same,glycan array binding signal (z-score),[22],6.8
same,glycan array binding signal (z-score),[23],-0.953
same,glycan array binding signal (z-score),[24],3.2
same,glycan array binding signal (z-score),[25],1.62
same,glycan array binding signal (z-score),[26],2.41
same,glycan array binding signal (z-score),[27],0.823
same,glycan array binding signal (z-score),[28],-1.01
same,glycan array binding signal (z-score),[29],-0.567
same,glycan array binding signal (z-score),[30],4.04
